Results reported in PubChem BioAssay (NCI).
Compounds without any hit were thinned out: in the full panel of roughly 83,000, 20% have a hit.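 Single-dose data. Exposure time 48 hours. Values below 10 considered active.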 Unmarked numbers belong to inactive results. Calls of active or inactive are those of the source.

What follows are compounds tested on HL-60(TB) leukemia (assay: NCI-60 one-dose screen, 48 h (100 = growth as untreated, 0 = no growth, -100 = all killed)). Conditions: 10 µM unless noted.

SMILES | growth
CCOC(=O)C1NN(c2ccc(S(N)(=O)=O)cc2)c2nc3nc(-c4cccs4)cc(-c4cccs4)c3c(=O)n21 (configuration not stated) | 96.2%
CCOc1ccc2ncc(C#Cc3cncc(C(=O)Nc4ccc(CN5CCN(C)CC5)c(C(F)(F)F)c4)c3)n2n1 | 1.2% (active)
ClC(Cn1ncc2c(Nc3cccc(Br)c3)nc(SCCN3CCOCC3)nc21)c1ccc(Br)cc1 (configuration not stated) | -31.9% (active)
COc1ccc(N=Nc2c(N)nn3c(-c4cc5ccccc5oc4=O)ccnc23)cc1 | 73.9%
COc1ccc2c(c1)C(Sc1ccc(Cl)cc1)c1c(nc(N)c(C#N)c1N)O2 (configuration not stated) | 44.8%
COc1ccc(N2N=C(c3ccc4c(c3)OCCO4)CC2c2cccc(NC(=O)CCCNS(=O)(=O)c3ccc(F)cc3)c2)cc1 (configuration not stated) | 80.5%
O=C(c1ccc(Cl)cc1)C1[C@H](c2ccc(Br)cc2)[C@@H](c2ccccc2)NC12C(=O)Nc1ccc(Cl)cc12 (some centres not stated) | -45.2% (active)
CN(C)c1nc(NCCNS(=O)(=O)c2ccc(C(=O)/C=C/c3ccc(F)cc3)cc2)nc(Nc2ccc(F)cc2)n1 | -38.7% (active)
C/C(=N\N=C1/C(=O)Nc2ccccc21)c1ccc2c(c1)Nc1ccccc1S2 | 63.6%
S=C(Nc1ccccc1)Nc1ccc(OCc2nc3ccc(Cl)cc3[nH]2)cc1 | 85.2%
O=C(CSc1nnc(-c2c[nH]c3ccccc23)n1-c1ccccc1)c1ccc(Cl)cc1 | 88.9%
COc1ccc(NC(=O)Cn2c(/C=C/c3cccc(OC)c3)nc3ccccc3c2=O)cc1 | 94.6%
